Screening results: PubChem, SRMLSC
Autofluor 339 = intrinsic fluorescence of library compounds, ex339/em460 – biochemical, MLSMR library, data from DPM-DC assay, artefact control, profiling panel. compound autofluorescence, ex339/em460 nm, NADH buffer; hits give high values; 1 = no-compound wells, NADH background. fluorescence fold increase at 10 µM. 5.5% of 65,000 active. AID 709, 2007;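 active = at 10 µM, mean starting fluorescence two-fold or more over control wells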;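 also: signal is the first read of a kinetic run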
Spn MK inh = S. pneumoniae MK inhibitors, primary screen, biochemical, PK/LDH-coupled NADH absorbance. 0.48% of 65,000 active. mevalonate kinase [Streptococcus pneumoniae D39]. AID 555, 2006. purified MK, PK/LDH-coupled NADH absorbance 340 nm. inhibition, % at 10 µM;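 active = ranked among the strongest by inhibition in the single 10 µM screen, a fixed top-ranked set picked for dose follow-up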
A340 absorber = compound light absorbance at 340 nm, profiling panel, artefact control, biochemical, MLSMR library, data from PS, PMK, MK assays. AID 708, 2007. fold change at 10 µM. 65,000 tested, under 10 active. compound absorbance at 340 nm, fold over control;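 active = at 10 µM dose, initial 340 nm absorbance at least 2 fold that of control wells; inactive = change under 2 fold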;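 also: initial absorbance extrapolated from kinetic A340 decline of NADH oxidation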
NADH enzymes = inhibitors of PK/LDH coupling enzymes, profiling panel, artefact control, biochemical, MLSMR library | coupled PK/LDH NADH assays, four targets | IC50, µM (doses to about 10 µM), inactives show at the top dose inhibition | 0.02% of 65,000 active;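 active = single-dose screening hits from any of four coupled enzyme assays that gave an IC50 when retested across doses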;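 also: the DPM-DC format reads NADH fluorescence rather than 340 nm absorbance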
Spn DPM-DC inh = S. pneumoniae DPM-DC inhibitors, primary screen, biochemical, PK/LDH-coupled NADH fluorescence | 0.49% of 65,000 active | purified DPM-DC | AID 556, 2006 | diphosphomevalonate decarboxylase (Streptococcus pneumoniae D39) | calls only at 10 µM;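 active = the 320 compounds with the highest percent inhibition in the single-dose primary screen, excluding strongly autofluorescent ones, cut at about 32% in these data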;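 also: kinetic rate of NADH fluorescence loss reporting ADP formed by the decarboxylase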
PMK inhibit = S. pneumoniae PMK inhibitors, primary screen, biochemical, mevalonate pathway, pilot trial included; phosphomevalonate kinase (Streptococcus pneumoniae D39); purified PMK, PK/LDH-coupled NADH absorbance 340 nm; inhibition, % at 10 µM; 0.49% of 65,000 active; AID 539, 2006;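 active = top-ranked compounds by inhibition in the single 10 µM screen, taking a fixed number of the strongest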;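 also: 0% = full reaction with DMSO carrier and 100% = background rate without enzyme reaction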
Active calls of the source: *. A selection: hits, their analogues and other compounds. The true share with any hit is near 6.8%.

Results for COc1ccccc1CNc1nc2nc(C)cc(=O)n2[nH]1 ?
Autofluor 339: 1.1; Spn MK inh: 13; A340 absorber: 1; NADH enzymes: 9%; Spn DPM-DC inh: inactive; PMK inhibit: 10

How did CCCCn1c(=NC(C)=O)c(C#N)cc2c(=O)n3cccc(C)c3nc21 do in these assays?
Autofluor 339: 3.9*; Spn MK inh: 8; A340 absorber: 1.1; NADH enzymes: 8%; PMK inhibit: 8

How did CCCc1cc(C(=O)NCc2ccco2)no1 do in these assays?
Autofluor 339: 1; Spn MK inh: 10; A340 absorber: 1; NADH enzymes: 7%; Spn DPM-DC inh: inactive; PMK inhibit: 8

What do the screens show for `CN(CCC#N)CC(=O)Nc1ccc(NC(=O)CN(C)CCC#N)cc1`?
Autofluor 339: 1; Spn MK inh: 0; A340 absorber: 1; NADH enzymes: 5%; Spn DPM-DC inh: inactive; PMK inhibit: 15

What do the screens show for `CC(=O)Nc1ccc2oc(-c3cc(F)c(F)cc3Cl)nc2c1`?
Autofluor 339: 3.8*; Spn MK inh: 6; A340 absorber: 1.1; NADH enzymes: 4%; PMK inhibit: 2

What do the screens show for `COc1ccc(-c2cc(C(F)(F)F)nc(SCCC(=O)N3CCN4CCCC4C3)n2)cc1` (centres undefined)?
Autofluor 339: 2.3*; Spn MK inh: 10; A340 absorber: 1.1; NADH enzymes: 16%; Spn DPM-DC inh: active; PMK inhibit: 1

How did O=C(O)c1ccccc1NCN1C(=O)C2CC=C(Cl)CC2C1=O (centres undefined) do in these assays?
Autofluor 339: 2.6*; Spn MK inh: 0; A340 absorber: 1; NADH enzymes: 9%; Spn DPM-DC inh: inactive; PMK inhibit: 12

How did CCOC(=O)c1sc2nc3c(cc2c1N)COC(C)(C)C3 do in these assays?
Autofluor 339: 1.5; Spn MK inh: 8; A340 absorber: 1; NADH enzymes: 5%; Spn DPM-DC inh: inactive; PMK inhibit: 2

What do the screens show for `COc1ccc2cc3cc(C(=O)NCc4ccc5c(c4)OCO5)oc3nc2c1`?
Autofluor 339: 5.1*; Spn MK inh: 0; A340 absorber: 1; NADH enzymes: 6%; PMK inhibit: 11

Results for Cc1ccc(NC(=O)CS(=O)CC(=O)Nc2ccc3c(c2)OCO3)cc1Cl (centres undefined) ?
Autofluor 339: 1.1; Spn MK inh: 4; A340 absorber: 1; NADH enzymes: 3%; Spn DPM-DC inh: inactive; PMK inhibit: 4

Results for CS(=O)(=O)n1nc(C(=O)N2CCOCC2)nc1N ?
Autofluor 339: 1.1; Spn MK inh: 6; A340 absorber: 1; NADH enzymes: 7%; Spn DPM-DC inh: inactive; PMK inhibit: 16

What do the screens show for `CC(=O)OCC(=O)c1ccc2ccn(C(C)=O)c2c1`?
Autofluor 339: 3.4*; Spn MK inh: 0; A340 absorber: 1; NADH enzymes: 2%; PMK inhibit: 16

How did COc1ccc(S(=O)(=O)Nc2ccccc2C(=O)NCc2ccco2)cc1 do in these assays?
Autofluor 339: 3.6*; Spn MK inh: 6; A340 absorber: 1; NADH enzymes: 8%; PMK inhibit: 9

How did CCN1C(=O)NC(c2cc(Br)ccc2OC)C(C(=O)OC)=C1C (centres undefined) do in these assays?
Autofluor 339: 1; Spn MK inh: 11; A340 absorber: 0.99; NADH enzymes: 4%; Spn DPM-DC inh: inactive; PMK inhibit: 13

How did Cc1ccc(CCNC(=O)c2coc3nc4ccccc4nc23)cc1 do in these assays?
Autofluor 339: 2.3*; Spn MK inh: 1; A340 absorber: 1; NADH enzymes: 4%; Spn DPM-DC inh: inactive; PMK inhibit: 12

Results for Brc1[nH]nc2ccccc12 ?
Autofluor 339: 1.1; Spn MK inh: 0; A340 absorber: 1; NADH enzymes: 0%; Spn DPM-DC inh: inactive; PMK inhibit: 0

What do the screens show for `CCOC(=O)c1c(C)c(C(=O)NCc2cccnc2)c(C)n1CC`?
Autofluor 339: 1.1; Spn MK inh: 8; A340 absorber: 1; NADH enzymes: 7%; Spn DPM-DC inh: inactive; PMK inhibit: 13
